# Results filed as inconclusive are left out. A number with no mark means an inactive call. Active and inactive are the calls of the source. Calls come from the whole dose curve; as a rule, active = well fitted inhibition curve with a large enough effect; inconclusive = small, poorly fitted or top-dose-only effect; inactive = no such curve, though single readings can be large or run the other way.
# Target: Thioredoxin reductase 1, cytoplasmic (Rattus norvegicus) (UniProt O89049)
# Assay: qHTS Assay for Inhibitors of Mammalian Selenoprotein Thioredoxin Reductase 1 (TrxR1) (AID 488773); note: nearly all actives have a fitted effect of over 40% in size
# Details: purified TrxR1 enzyme activity; Potency: inhibition; series mostly up to 57.1 µM; activity change, negative = inhibition: at the top concentration
# Excerpt: The selenoprotein thioredoxin reductase (TrxR; EC 1.8.1.9) is a FAD containing homodimeric pyridine nucleotide-disulfide oxidoreductase with many cellular roles. Together with NADPH and its prime substrate thioredoxin (Trx), the enzyme forms the core of the Trx system. The mammalian Trx system exerts a wide spectrum of functions including redox regulation, antioxidant defense, regulation of transcription factors as well as support of cell growth and replication. Many of these functions involve the reduction of Trx, which may subsequently reduce a number of different substrates including ribonucleotide reductase, peroxiredoxins or NFkB. Mammalian TrxR itself also has a broad substrate specificity, reducing both protein and non-protein substrates, including low molecular weight compounds such as dehydroascorbate, lipoic acid, ubiquinone, and juglone. In addition, several drugs in clinical use for anticancer treatment are indeed known to target TrxR1.
# This BioAssay is a validation of an NADPH fluorescence-based, dual-purpose qHTS rTrxR1 assay designed to find potential inhibitors and substrates of rTrxR1. For this particular BioAssay, actives are potential inhibitors. See related BioAssay for substrate data deposition.
# Assay protocol: 2 uL of reagents (buffer in column 4 as negative control and 90 nM rTrxR1 in columns 1-3 and 5-48) were dispensed into Greiner black solid-bottom 1,536-well assay plates, followed by 1 uL of NADPH (400 uM final concentration) to each well. The plates were centrifuged at 1000 rpm for 15 seconds and subsequently incubated for 5 min at room temperature (~22 deg C) to allow for rTrxR1 reduction. Compounds (23 nL) were then transferred via Kalypsys pin tool equipped with 1536-pin array (10 nL slotted pins, V&P Scientific, San Diego, CA). In addition, a duplicate 2-fold serial dilution of the control compounds auranofin, a known gold-based TrxR1 inhibitor, and juglone (5-hydroxy-1,4-naphthoquinone), a natural TrxR1 substrate, were pin-transferred to columns 2 and 3, respectively. After incubation for 15 min at room temperature (~22 deg C), 1 uL of selenite (400 uM final concentration) were dispensed to each well. The plate was immediately transferred to a ViewLux high-throughput CCD imager (PerkinElmer), wherein kinetic measurements of NADPH fluorescence (Ex 340 nm, Em 450 nm) were acquired (8 minute kinetic read, see Table 1). Read 1 was utilized to assess the capacity of a compound to serve as an rTrxR1 substrate, i.e. a decrease in NADPH fluorescence compared to the no-compound background is an indication of a substrate behavior for that particular compound. For inhibitory activity of a compound, delta values, computed as the difference in fluorescence intensity between the first and last reads of an 8-minute time kinetic window, were used. All reagents were diluted in an assay buffer consisting of 50 mM Tris-HCl, pH 7.5, 2 mM EDTA, and 0.01% Tween-20.
# Throughout the screen, reagent bottle and all liquid lines were made light-tight to minimize reagent degradation. All screening operations were performed on a fully integrated robotic system (Kalypsys, San Diego, CA) containing one RX-130 and two RX-90 anthropomorphic robotic arms (Staubli, Duncan, SC). Library plates were screened starting from the lowest and proceeding to the highest concentration, and a 'double-pinning' step of the highest concentration was required to access higher concentrations of compounds. Vehicle-only plates, with DMSO being pin-transferred to the columns 5-48, were inserted uniformly at the beginning and the end of each library in order to monitor and record any shifts in the background, which can be affected by reagent dispensers or loss in enzyme activity over time. Screening data were corrected, normalized, and concentration-effect relationships were derived by using publicly-available curve fitting algorithms developed in-house (http://ncgc.nih.gov/pub/openhts).
# % is set by controls: 0 for no effect and ±100 for the full control effect; potency is the fitted concentration of half-maximal effect.
# Chain of Thioredoxin reductase 1, cytoplasmic (Rattus norvegicus) (O89049 whole entry, looked up): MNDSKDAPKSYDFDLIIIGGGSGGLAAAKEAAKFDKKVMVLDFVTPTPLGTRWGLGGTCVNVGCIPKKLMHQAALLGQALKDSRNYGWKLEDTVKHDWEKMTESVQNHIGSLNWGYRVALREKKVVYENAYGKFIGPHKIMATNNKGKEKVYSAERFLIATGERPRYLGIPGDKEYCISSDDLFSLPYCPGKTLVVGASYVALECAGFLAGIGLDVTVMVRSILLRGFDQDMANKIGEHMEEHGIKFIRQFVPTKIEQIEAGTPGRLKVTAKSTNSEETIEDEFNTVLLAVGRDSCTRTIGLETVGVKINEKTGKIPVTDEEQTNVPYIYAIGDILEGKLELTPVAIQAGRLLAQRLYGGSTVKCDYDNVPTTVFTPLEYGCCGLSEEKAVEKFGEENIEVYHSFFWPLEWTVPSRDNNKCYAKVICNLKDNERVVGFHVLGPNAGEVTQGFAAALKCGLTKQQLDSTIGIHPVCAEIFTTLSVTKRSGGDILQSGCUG
SMILES,"activity change, negative = inhibition [%]",Potency
Cc1ccc(Cl)c(Nc2ccccc2C(=O)O)c1Cl,3.04,
Cc1ccc(S(=O)(=O)NC(=O)NN2CCCCCC2)cc1,-12.3,
CCN1CCc2nc(N)oc2CC1,,29.9 µM (active)
COc1cc(C(=O)OCCCN2CCCN(CCCOC(=O)c3cc(OC)c(OC)c(OC)c3)CC2)cc(OC)c1OC,-14.8,
CC(C(=O)O)c1ccc(CC2CCCC2=O)cc1 (stereo not given),0.281,
CCN(CC)CCOCCOC(=O)C1(c2ccccc2)CCCC1,-1.23,
CCN(CC)CCNC(=O)c1ccc(NC(C)=O)cc1,2.55,
C[C@]12CCC(=O)C=C1CC[C@@H]1[C@@H]2CC[C@@]2(C)[C@H]1CC[C@]2(O)C(=O)CO,2.29,
CC(C)NCC(O)c1cc(O)cc(O)c1 (stereo not given),-25.7,
CCCN(CCC)CCc1cccc2c1CC(=O)N2,3.94,
CNC1(C)C2CCC(C2)C1(C)C (stereo not given),-3.25,
COc1cc(Cc2cnc(N)nc2N)cc(OC)c1OC,9.55,
CCn1cc(C(=O)O)c(=O)c2cc3c(cc21)OCO3,1.85,
COC(=O)C1=C(C)NC(C)=C(C(=O)OCCN(C)Cc2ccccc2)C1c1cccc([N+](=O)[O-])c1 (stereo not given),-15.5,
NC(N)=N/N=C/c1c(Cl)cccc1Cl,0.439,
COc1ccc(CN(CCN(C)C)c2ccccn2)cc1,-15.5,
CNCCC(Oc1ccccc1OC)c1ccccc1 (stereo not given),-7.14,
CCCC(C(=O)OCCN(CC)CC)(c1ccccc1)c1ccccc1,-8.34,
CCOC(=O)C1=C(C)NC(C)=C(C(=O)OC)C1c1cccc([N+](=O)[O-])c1 (stereo not given),-19.3,
CC(=O)Nc1nnc(S(N)(=O)=O)s1,-0.372,

SMILES,"activity change, negative = inhibition [%]",Potency
COc1cc2c(cc1OC)-c1cc(=Nc3c(C)cc(C)cc3C)n(C)c(=O)n1CC2,-1.58,
Nc1nc(N)c2nc(-c3ccccc3)c(N)nc2n1,176,
NC(=O)c1cn(Cc2c(F)cccc2F)nn1,15.5,
NC(=O)c1ncn([C@@H]2O[C@H](CO)[C@@H](O)[C@H]2O)c1O,1.03,
CC(C)COCC(CN(Cc1ccccc1)c1ccccc1)N1CCCC1 (stereo not given),-9.06,
CN/C(=C\[N+](=O)[O-])NCCSCc1ccc(CN(C)C)o1,-19.5,
CCCCNc1c(C(=O)OCC)c(C)nc2c1cnn2CC,-6.37,
COc1ccc(CCN(C)CCCC(C#N)(c2cc(OC)c(OC)c(OC)c2)C(C)C)cc1OC (stereo not given),-7.81,
COCCOC(=O)C1=C(C)NC(C)=C(C(=O)OC(C)C)C1c1cccc([N+](=O)[O-])c1 (stereo not given),-12.6,
CCCN(CCC)C(=O)C(CCC(=O)O)NC(=O)c1ccccc1 (stereo not given),-6.98,
c1cnc(N2CCN(Cc3ccc4c(c3)OCO4)CC2)nc1,2.27,
CC(N=C(NC#N)Nc1ccncc1)C(C)(C)C (stereo not given),1.49,
CC(C)NNC(=O)c1ccncc1,2.79,
NC(N)=NC(=O)Cc1c(Cl)cccc1Cl,4.07,
C[C@@H](O)[C@H]1C(=O)N2C(C(=O)O)=C(SCCN=CN)C[C@H]12,-12.8,
C(=C\c1ccccc1)/CN1CCN(C(c2ccccc2)c2ccccc2)CC1,-2.53,
CN(C)C/C=C(/c1ccc(Br)cc1)c1cccnc1,-21.7,
NC/C=C/C(=O)O,10.3,
O=C(CCCN1CCC(O)(c2cccc(C(F)(F)F)c2)CC1)c1ccc(F)cc1,-0.991,
Cc1nc2sccn2c(=O)c1CCN1CCC(=C(c2ccc(F)cc2)c2ccc(F)cc2)CC1,-6.64,
